{"source": "PubChem BioAssay (Tox21)", "note": "Inconclusive results are not listed. A call without a number means that no potency is given here. The source made the active and inactive calls. Calls come from the whole dose curve; as a rule, active = well fitted inhibition curve with a large enough effect in the signal ratio in the repeat runs (not every such curve was filed as active); inconclusive = weak or mixed curves, or effect the other way; inactive = no such curve, though single readings can be large or run the other way; the % refers to the signal ratio. Potency is the fitted concentration of half-maximal effect."}
{"molecular_target": "Estrogen receptor beta (Homo sapiens) (UniProt Q92731)", "sequence (Q92731 whole entry, looked up)": "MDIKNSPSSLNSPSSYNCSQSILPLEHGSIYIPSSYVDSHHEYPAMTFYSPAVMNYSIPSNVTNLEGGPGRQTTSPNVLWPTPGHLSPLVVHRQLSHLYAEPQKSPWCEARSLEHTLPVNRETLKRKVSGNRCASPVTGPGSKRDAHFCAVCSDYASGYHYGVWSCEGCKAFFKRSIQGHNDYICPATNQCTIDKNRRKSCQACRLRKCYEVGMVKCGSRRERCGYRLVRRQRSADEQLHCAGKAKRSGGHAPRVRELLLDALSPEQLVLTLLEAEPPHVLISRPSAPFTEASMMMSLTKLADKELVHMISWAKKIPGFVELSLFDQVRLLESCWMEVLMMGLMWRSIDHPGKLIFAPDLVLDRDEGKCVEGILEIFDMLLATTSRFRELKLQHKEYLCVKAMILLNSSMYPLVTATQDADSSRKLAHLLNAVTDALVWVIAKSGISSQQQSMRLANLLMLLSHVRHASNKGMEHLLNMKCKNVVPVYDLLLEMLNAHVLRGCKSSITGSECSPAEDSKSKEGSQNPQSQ", "test": "qHTS assay to identify small molecule antagonists of the estrogen receptor beta (ER-beta) signaling pathway (AID 1259378)", "conditions": "ER-beta-UAS-bla HEK293T, beta-lactamase FRET ratio, 16 h; series mostly up to 92.4 µM", "description": "National Center for Advancing Translational Sciences [NCATS]\nNIH Chemical Genomics Center [NCGC]\nU.S. Environmental Protection Agency [EPA]\nNational Institutes of Environmental Health Sciences [NIEHS]\nNational Toxicology Program [NTP]\nU.S. Food and Drug Administration [FDA]\nEstrogen receptor (ER), a nuclear hormone receptor, plays an important role in development, metabolic homeostasis and reproduction. Two subtypes of ER, ER-alpha and ER-beta, have similar expression patterns with some uniqueness in both types. Endocrine disrupting chemicals (EDCs) and their interactions with steroid hormone receptors like ER causes disruption of normal endocrine function. To identify the compounds that inhibit ER signaling, an ER-beta-UAS-bla GripTite cell line (Life Technologies, Madison, WI, USA) containing a beta-lactamase reporter gene under the control of an UAS response element was used to screen Tox21 10K compound library.\nTox21 Assay Protocol Summary:\nER-beta-UAS-bla HEK293T cells were dispensed at 2,000 cells/4 uL of assay medium containing 2% charcoal stripped FBS per well into black wall/clear-bottom 1536-well plates using a Multidrop Combi (ThermoFisher Scientific, Waltham, MA) dispenser. After the assay plates were incubated at a 37C and 5% CO2 for 6 hr, 23 nL of compounds dissolved in DMSO, positive controls or DMSO only was transferred to the assay plate by a Pintool station (Kalypsys, San Diego, CA), followed by addition of 1 uL (1nM as final concentration) of 17-beta-estradiol (E2) in assay medium using a BioRAPTR FRD (Flying Reagent Dispenser, Aurora Discovery, San Diego, CA). The plates were incubated at 37C and 5% CO2 for 16 hr. Then 1 uL of LiveBLAzerTM B/G FRET substrate was added using a Flying Reagent Dispenser, the plates were incubated at room temperature for 2 hours, and fluorescence intensity was measured by an Envision plate reader (PerkinElmer, Shelton, CT)."}
{"smiles": "CCN(CCC#N)c1ccc(N=Nc2ccc([N+](=O)[O-])cc2)cc1", "Potency": "inactive"}
{"smiles": "C=C1CC[C@H]2O[C@]2(C)CC[C@@H]2[C@@H]1CC2(C)C", "Potency": "inactive"}
{"smiles": "COc1cc(OC)nc(NC(=O)NS(=O)(=O)Nc2ccccc2C(=O)N(C)C)n1", "Potency": "inactive"}
{"smiles": "N#CCCOCCC#N", "Potency": "inactive"}
{"smiles": "Clc1ccc2c(Cl)ccnc2c1", "Potency": "inactive"}
{"smiles": "O=C(CCCCCCCCc1cccnc1)N1CCC(C=C(c2ccccc2)c2ccccc2)CC1", "Potency": "15.4 µM (active)"}
{"smiles": "CCOC=C(C(=O)OCC)C(=O)OCC", "Potency": "inactive"}
{"smiles": "CCc1cccc(CC)c1", "Potency": "inactive"}
{"smiles": "COc1ccc(OC)c(N=Nc2c(O)ccc3ccccc23)c1", "Potency": "inactive"}
{"smiles": "Cn1ccnc1", "Potency": "inactive"}
{"smiles": "c1ccc(-c2nc3ccccc3[nH]2)cc1", "Potency": "inactive"}
{"smiles": "O=[N+]([O-])c1ccc(O)c2ncccc12", "Potency": "5.96 µM (active)"}
{"smiles": "CSc1ccc(O)cc1C", "Potency": "54.5 µM (active)"}
{"smiles": "O=c1cc[nH]cc1", "Potency": "inactive"}
{"smiles": "C=C1C(CCl)(CCl)C2(Cl)C(Cl)C(Cl)C1(Cl)C2(Cl)Cl", "note": "(stereo not given)", "Potency": "27 µM (active)"}
{"smiles": "C/C=C/C(=O)OCC(C)C", "Potency": "inactive"}
{"smiles": "CCCCCCCCc1ccc(Nc2ccc(CCCCCCCC)cc2)cc1", "Potency": "inactive"}
{"smiles": "CCC1(C)C(=O)N(Cl)C(=O)N1Cl", "note": "(stereo not given)", "Potency": "inactive"}
{"smiles": "CC(CC(C)(C)C)CC(C)(C)CC(C)(C)C", "note": "(stereo not given)", "Potency": "inactive"}
{"smiles": "O=C1OCc2ccccc21", "Potency": "inactive"}
{"smiles": "Nc1cc([N+](=O)[O-])ccc1Cl", "Potency": "inactive"}
{"smiles": "O=C(Nc1ccc([N+](=O)[O-])cc1)Nc1ccc([N+](=O)[O-])cc1", "note": "(tested in a mixture with another compound)", "Potency": "inactive"}
{"smiles": "Cc1ccc(Cl)c(N)c1Cl", "Potency": "inactive"}
{"smiles": "CN(C/C=C/c1ccccc1)Cc1cccc2ccccc12", "Potency": "inactive"}
{"smiles": "CC(C=O)c1ccccc1", "note": "(stereo not given)", "Potency": "inactive"}
{"smiles": "Cc1cc(F)ccc1-c1cc(N2CC[C@@H](O)[C@H]2CO)ncc1N(C)C(=O)C(C)(C)c1cc(C(F)(F)F)cc(C(F)(F)F)c1", "Potency": "19 µM (active)"}
{"smiles": "Cc1c[nH]c(=O)[nH]c1=O", "Potency": "inactive"}
{"smiles": "C=COCCCC", "Potency": "inactive"}
{"smiles": "CCCCCc1ccc(O)cc1", "Potency": "inactive"}
{"smiles": "COc1cc(C(C)C)ccc1C", "activity, negative = inhibition": "-9.09% [at 19 µM] (inactive)"}
{"smiles": "CCCC(C)C=O", "note": "(stereo not given)", "Potency": "inactive"}
{"smiles": "CCOC(=O)[C@H](O)[C@@H](O)C(=O)OCC", "Potency": "inactive"}
{"smiles": "CCCCCCCCCCCCS(=O)(=O)Cl", "activity, negative = inhibition": "-20.1% [at 19 µM] (inactive)"}
{"smiles": "CCc1c(C)cc(N)c(CC)c1N", "Potency": "inactive"}
{"smiles": "CCCCCCCCCCCCN1CCCC1=O", "Potency": "48.6 µM (active)"}
{"smiles": "CCN(CC)c1ccc(C=O)cc1", "Potency": "inactive"}
{"smiles": "C=CC(C)(C)O", "Potency": "inactive"}
{"smiles": "Oc1ccc2c(c1)CCC2", "Potency": "inactive"}
{"smiles": "Cc1ccc2n[nH]nc2c1", "Potency": "inactive"}
{"smiles": "Cc1ccc(C=O)cc1", "Potency": "inactive"}
